In PubChem BioAssay (NCI) one finds growth inhibition data, which are given here for 10 compounds.

About 79,000 compounds went through this panel and 15% of them were active in at least one assay; those are over-represented in the sample as a whole. A number with no mark means an inactive call. Calls of active or inactive are those of the source. No stated cut-off is given here; in the data, active means growth inhibition above about 70%; inactive means the rest.

Assay [1] in a line: NCI Yeast Anticancer Drug Screen. Data for the rad50 strain (AID 155).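 Further: 0% = growth of vehicle-only cultures of the same strain.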 Particulars: S. cerevisiae rad50 strain growth inhibition, stronger effect = higher value. The procedure, abridged:
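Yeast carrying a defined DNA repair defect were exposed to test compounds, and growth was compared with vehicle-treated controls to give percent inhibition.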

A short description of assay [2]: NCI Yeast Anticancer Drug Screen. Data for the mec2-1 strain (AID 157). To be noted: S. cerevisiae mec2-1 strain, stronger effect = higher value. The procedure, abridged:
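Each compound was tested on mec2-1 yeast, a strain altered in DNA damage repair or cell cycle control. Growth inhibition is reported relative to vehicle.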

The nature of assay [3]: NCI Yeast Anticancer Drug Screen. Data for the sgs1 mgt1 strain (AID 161).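 Further: 0% = growth of cultures given vehicle only.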 Particulars: S. cerevisiae sgs1 mgt1 strain, stronger effect = higher value. An outline of the steps:
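Read-out: growth inhibition vs vehicle controls. Cells: mutant yeast strain deficient in DNA damage repair.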

Assay [4] in a line: NCI Yeast Anticancer Drug Screen. Data for the cln2 rad14 strain (AID 165).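 Further: 0% = growth equal to vehicle treated cultures.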 Particulars: S. cerevisiae cln2 rad14 strain, stronger effect = higher value. The procedure, abridged: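 Test compounds were added to cln2 rad14 yeast cultures; inhibition of growth was then determined by comparison with vehicle treatment.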
Assay [5] is described as follows: NCI Yeast Anticancer Drug Screen. Data for the bub3 strain (AID 167). Particulars: S. cerevisiae bub3 mutant strain, stronger effect = higher value. The procedure, abridged: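 Compounds were applied to a genetically altered yeast strain carrying a cell-cycle control defect. Growth inhibition was scored against vehicle-treated controls.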
The nature of assay [6]: NCI Yeast Anticancer Drug Screen. Data for the mlh1 rad18 strain (AID 175). To be noted: S. cerevisiae mlh1 rad18 strain growth inhibition, stronger effect = higher value. An outline of the steps: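 Inhibition values reflect reduced growth of mutant yeast versus vehicle-treated controls following compound exposure; the mutations affect DNA damage repair.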
Setting [7] is: at 5.0 µM (retest, dose inferred, filed as 0.5).
The mark [8] stands for this setting: at 50.0 µM (retest, dose inferred, filed as 5.0).

Turning to `CCCCCCCCCCCC(=O)NC(CCC(=O)O)C(=O)O` (stereo not given), the growth inhibition in assay [1] (setting [7]) is 4%; in assay [1] (setting [8]), -2%; in assay [1] (at 50.0 µM), -6.05%; in assay [2] (setting [7]), -19%; in assay [2] (setting [8]) it was -12%; in assay [2] (at 50.0 µM), -8%. The growth inhibition in assay [3] (setting [7]) was -3%; in assay [3] (setting [8]), -1%; in assay [3] (at 50.0 µM), 5.95%; in assay [4] (setting [7]) it was -5%; in assay [4] (setting [8]), -9%; in assay [4] (at 50.0 µM), 49.4%. Also, the growth inhibition in assay [5] (setting [7]) is -7%; in assay [5] (setting [8]), 0%; in assay [5] (at 50.0 µM), -2.15%; in assay [6] (setting [7]) it was -18%; in assay [6] (setting [8]), -8%; in assay [6] (at 50.0 µM), 5.1%.

Take `Cn1c2ccccc2c2cc3cnccc3cc21`: the growth inhibition in assay [1] (setting [7]) is -98%; in assay [1] (setting [8]), 95% (active); in assay [1] (at 50.0 µM), 98.5% (active); in assay [2] (setting [7]), -50%; in assay [2] (setting [8]) it was 73% (active); in assay [2] (at 50.0 µM) it was 96.4% (active). Also, the growth inhibition in assay [3] (setting [7]) is -57%; in assay [3] (setting [8]) it was 82% (active); in assay [3] (at 50.0 µM), 92.6% (active); in assay [4] (setting [7]) it was -55%; in assay [4] (setting [8]) it was 88% (active); in assay [4] (at 50.0 µM) it was 96.3% (active). The growth inhibition in assay [5] (setting [7]) was -68%; in assay [5] (setting [8]), 89% (active); in assay [5] (at 50.0 µM), 90.8% (active); in assay [6] (setting [7]), -164%; in assay [6] (setting [8]), 93% (active); in assay [6] (at 50.0 µM), 98.7% (active).

As for `O=c1c(-c2ccccc2)c1-c1ccccc1`, the growth inhibition was 7% in assay [1] (setting [7]); 92% (active) in assay [1] (setting [8]); 98.7% (active) in assay [1] (at 50.0 µM); 4% in assay [2] (setting [7]); 95% (active) in assay [2] (setting [8]); 99.3% (active) in assay [2] (at 50.0 µM). In addition, the growth inhibition is 8% in assay [3] (setting [7]); 90% (active) in assay [3] (setting [8]); 98.9% (active) in assay [3] (at 50.0 µM); -2% in assay [4] (setting [7]); 96% (active) in assay [4] (setting [8]); 97.6% (active) in assay [4] (at 50.0 µM). For the same compound, the growth inhibition in assay [5] (setting [7]) is 5%; in assay [5] (setting [8]), 91% (active); in assay [5] (at 50.0 µM), 99.2% (active); in assay [6] (setting [7]), 1%; in assay [6] (setting [8]), 96% (active); in assay [6] (at 50.0 µM) it was 99% (active).

With `CCCCC(=O)c1nc(N(CC2CCCCC2)C(=O)NC)sc1N`, the growth inhibition was -3% in assay [1] (setting [7]); 11% in assay [1] (setting [8]); 1.8% in assay [1] (at 50.0 µM); -4% in assay [2] (setting [7]); 35% in assay [2] (setting [8]); -13.4% in assay [2] (at 50.0 µM). For the same compound, the growth inhibition in assay [3] (setting [7]) is -1%; in assay [3] (setting [8]) it was 57%; in assay [3] (at 50.0 µM), 7.75%; in assay [4] (setting [7]), -1%; in assay [4] (setting [8]), 7%; in assay [4] (at 50.0 µM), 44.2%. Moreover, the growth inhibition in assay [5] (setting [7]) was -3%; in assay [5] (setting [8]), 33%; in assay [5] (at 50.0 µM), 6.3%; in assay [6] (setting [7]), -3%; in assay [6] (setting [8]) it was 12%; in assay [6] (at 50.0 µM), 16.8%.

With `CC(=O)NNc1ccc(Cl)cc1[N+](=O)[O-]`, the growth inhibition is 18% in assay [1] (setting [7]); 30% in assay [1] (setting [8]); 51% in assay [1] (at 50.0 µM); -5% in assay [2] (setting [7]); 26% in assay [2] (setting [8]); 25.3% in assay [2] (at 50.0 µM). For the same compound, the growth inhibition in assay [3] (setting [7]) was -6%; in assay [3] (setting [8]), 20%; in assay [3] (at 50.0 µM), 12.1%; in assay [4] (setting [7]), 5%; in assay [4] (setting [8]), 4%; in assay [4] (at 50.0 µM), 44.1%. Besides, the growth inhibition was 3% in assay [5] (setting [7]); 19% in assay [5] (setting [8]); 77.3% (active) in assay [5] (at 50.0 µM); 28% in assay [6] (setting [7]); 69% in assay [6] (setting [8]); 91% (active) in assay [6] (at 50.0 µM).

With `COc1ccc(-c2cn(-c3ccccc3)c3ncnc(N)c23)cc1`, the growth inhibition in assay [1] (setting [7]) is 5%; in assay [1] (setting [8]), 18%; in assay [1] (at 50.0 µM) it was 24.1%; in assay [2] (setting [7]), 5%; in assay [2] (setting [8]), 23%; in assay [2] (at 50.0 µM), 11.8%. The growth inhibition in assay [3] (setting [7]) was 10%; in assay [3] (setting [8]), 52%; in assay [3] (at 50.0 µM), 79.5% (active); in assay [4] (setting [7]), 1%; in assay [4] (setting [8]), 0%; in assay [4] (at 50.0 µM), 33.8%. In addition, the growth inhibition in assay [5] (setting [7]) is 2%; in assay [5] (setting [8]) it was 9%; in assay [5] (at 50.0 µM), -15.4%; in assay [6] (setting [7]), -2%; in assay [6] (setting [8]), 14%; in assay [6] (at 50.0 µM) it was 17.6%.

In the case of `COc1ccc(C(=O)C2=C(C)Nc3ccc(Br)cc3S2)cc1`, the growth inhibition in assay [1] (setting [7]) is -2%; in assay [1] (setting [8]), 27%; in assay [1] (at 50.0 µM), 4.55%; in assay [2] (setting [7]), -2%; in assay [2] (setting [8]), 20%; in assay [2] (at 50.0 µM) it was 14.1%. Moreover, the growth inhibition is -12% in assay [3] (setting [7]); 44% in assay [3] (setting [8]); -4.7% in assay [3] (at 50.0 µM); -8% in assay [4] (setting [7]); 16% in assay [4] (setting [8]); -3.4% in assay [4] (at 50.0 µM). Besides, the growth inhibition in assay [5] (setting [7]) was -9%; in assay [5] (setting [8]), 38%; in assay [5] (at 50.0 µM), -0.3%; in assay [6] (setting [7]) it was -7%; in assay [6] (setting [8]), 23%; in assay [6] (at 50.0 µM) it was 12.4%.

As to `N#CC(C(=O)C(=O)Nc1ccc(Cl)cc1)c1c(Cl)cccc1Cl` (stereo not given), the growth inhibition in assay [1] (setting [7]) was 12%; in assay [1] (setting [8]), 1%; in assay [1] (at 50.0 µM), 56.2%; in assay [2] (setting [7]), 7%; in assay [2] (setting [8]), 11%; in assay [2] (at 50.0 µM), 7.5%. Further, the growth inhibition in assay [3] (setting [7]) was 24%; in assay [3] (setting [8]), 8%; in assay [3] (at 50.0 µM), 28.8%; in assay [4] (setting [7]), 18%; in assay [4] (setting [8]), 10%; in assay [4] (at 50.0 µM), -22.4%. Besides, the growth inhibition in assay [5] (setting [7]) is 27%; in assay [5] (setting [8]) it was 6%; in assay [5] (at 50.0 µM) it was 8.2%; in assay [6] (setting [7]) it was 14%; in assay [6] (setting [8]) it was 3%; in assay [6] (at 50.0 µM) it was 24.9%.

For the compound `BrCC(Br)Cc1ccc2c(c1)OCO2` (stereo not given), the growth inhibition is 5% in assay [1] (setting [7]); 30% in assay [1] (setting [8]); 20.8% in assay [1] (at 50.0 µM); 2% in assay [2] (setting [7]); 25% in assay [2] (setting [8]); -7.35% in assay [2] (at 50.0 µM). For the same compound, the growth inhibition in assay [3] (setting [7]) is 3%; in assay [3] (setting [8]), 60%; in assay [3] (at 50.0 µM), 49.4%; in assay [4] (setting [7]), 6%; in assay [4] (setting [8]), 21%; in assay [4] (at 50.0 µM), -21.6%. Moreover, the growth inhibition is 14% in assay [5] (setting [7]); 39% in assay [5] (setting [8]); 4.7% in assay [5] (at 50.0 µM); -1% in assay [6] (setting [7]); 84% (active) in assay [6] (setting [8]); 56.9% in assay [6] (at 50.0 µM).

Consider `CCCCCCCCCCCC(C)N` (stereo not given), for which the growth inhibition in assay [1] (setting [7]) was 15%; in assay [1] (setting [8]) it was 83% (active); in assay [1] (at 50.0 µM), 99% (active); in assay [2] (setting [7]) it was 4%; in assay [2] (setting [8]), 78% (active); in assay [2] (at 50.0 µM), 99.5% (active). For the same compound, the growth inhibition in assay [3] (setting [7]) is 4%; in assay [3] (setting [8]) it was 91% (active); in assay [3] (at 50.0 µM), 98.7% (active); in assay [4] (setting [7]), 12%; in assay [4] (setting [8]) it was 25%; in assay [4] (at 50.0 µM), 98% (active). The growth inhibition in assay [5] (setting [7]) is 11%; in assay [5] (setting [8]), 86% (active); in assay [5] (at 50.0 µM), 99.2% (active); in assay [6] (setting [7]), 2%; in assay [6] (setting [8]), 74% (active); in assay [6] (at 50.0 µM) it was 98.1% (active).
